RECQ1 inh-1 – blocks DNA unwinding by human RECQ1; RECQ1 DNA unwinding, red fluorescence kinetic read; P46063; actives 0.54% (n = 240,000); Potency, µM (highest dose often 57.3 µM), without a hit: top-dose activity, negative = inhibition, hits mostly inhibitors;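 note: plate controls were vehicle for no effect and no enzyme for full effect; nearly all actives have a fitted effect of over 30% in size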
Target sequence (P46063 whole entry, looked up): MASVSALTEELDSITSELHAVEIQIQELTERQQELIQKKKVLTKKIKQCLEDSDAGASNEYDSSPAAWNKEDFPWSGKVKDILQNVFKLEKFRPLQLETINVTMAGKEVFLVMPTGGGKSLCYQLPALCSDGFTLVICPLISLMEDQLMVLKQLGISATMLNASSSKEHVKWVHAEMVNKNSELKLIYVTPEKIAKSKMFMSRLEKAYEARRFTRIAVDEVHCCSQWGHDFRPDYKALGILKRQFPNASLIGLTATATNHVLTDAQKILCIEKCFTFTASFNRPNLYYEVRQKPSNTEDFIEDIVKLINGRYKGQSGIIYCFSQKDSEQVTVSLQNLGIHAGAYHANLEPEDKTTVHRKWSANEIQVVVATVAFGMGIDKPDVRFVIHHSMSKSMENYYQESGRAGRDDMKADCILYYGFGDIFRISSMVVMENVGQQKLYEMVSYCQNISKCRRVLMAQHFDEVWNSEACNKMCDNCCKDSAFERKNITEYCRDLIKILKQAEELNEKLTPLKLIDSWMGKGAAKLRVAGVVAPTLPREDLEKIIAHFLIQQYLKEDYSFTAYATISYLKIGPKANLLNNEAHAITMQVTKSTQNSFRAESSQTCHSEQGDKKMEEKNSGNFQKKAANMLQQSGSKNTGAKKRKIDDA
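50 nM RECQ1T1 preincubated 15 min with compound in Tris pH 8.0 buffer with MgCl2, DTT, Tween-20 and 2.5 ug/ml poly(dI-dC); started with 200 nM TAMRA/BHQ-2 forked duplex and 2 mM ATP. Unwinding read as fluorescence (525/598 nm), two reads 2 h apart.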
TRb-SRC2 inh – disrupts binding of human TR beta to SRC2 | Potency, µM (highest dose often 106 µM), for inactives: at the top dose activity change, negative = inhibition, actives largely listed as inhibitors | actives 0.065% (n = 280,000) | P10828 | TRbeta-SRC2 peptide binding, fluorescence polarization; receptor liganded with 1 µM T3;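 note: plate controls were bound peptide for no effect and peptide without receptor for full effect; nearly all actives have a fitted effect of over 50% in size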
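Decrease in fluorescence polarization of 20 nM Texas Red SRC2 coactivator peptide flagged inhibition of its binding to 0.6 uM TRb LBD; 1 uM T3 included, incubation 5 hr, ex 555/em 632 nm.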
BLM helicase inh – inhibitors of human Bloom syndrome helicase BLM. AID 2528. Potency, µM (doses to about 56.1 µM), inactives show at the highest dose activity change, negative = inhibition, actives largely listed as inhibitors. P54132. recombinant BLM DNA unwinding, fluorescence dequenching. actives 0.2% (n = 350,000);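 note: plate controls were vehicle for no effect and no enzyme for full effect; nearly all actives have a fitted effect of over 35% in size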
TR SRC2 fluor cs – counter-screen for TRb-SRC2 inhibitors: fluorescence interference. TRb/SRC2 Texas Red total fluorescence interference. Potency, µM (highest dose often 106 µM), inactives show top-dose fluorescence change, negative = quenching. actives 0.29% (n = 280,000). AID 1479; active = well fitted curve in either direction with a large enough effect; inconclusive = small, poorly fitted or top-dose-only effect
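Flags fluorescent or light-absorbing compounds by total fluorescence, S + 2P, at 555 nm excitation and 632 nm emission. Mixture: 20 nM Texas Red SRC2 peptide, 0.6 uM human TRb LBD, 1 uM T3, 5% DMSO; compound exposure 5 h at ambient temperature.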
RECQ1 inh conf – confirmation of human RECQ1 helicase inhibitors. RECQ1 helicase DNA unwinding, fluorescence. Potency, µM (highest dose often 229 µM), for inactives: at the top dose activity change, negative = inhibition, usual class: inhibitors. shares compounds with RECQ1 inh-1. actives 28% (n = 610); note: nearly all actives have a fitted effect of over 45% in size
RECQ1 ADP FP – counter-screen for RECQ1 inhibitors: ADP displacement. shares compounds with RECQ1 inh-1. ADP fluorescence polarization displacement counterscreen. Potency, µM (doses to about 228 µM), for the others: at the highest dose activity change, negative = inhibition, hits mostly inhibitors. actives 27% (n = 530); note: nearly all actives have a fitted effect of over 45% in size
RECQ1 inh-2 – RECQ1 helicase inhibition confirmed, round 2; shares compounds with RECQ1 inh-1; Potency, µM (titrated, usually from 119 µM), for the others: at the top dose activity, negative = inhibition, usual class: inhibitors; recombinant RECQ1 DNA unwinding, red fluorescence; actives 15% (n = 1,100); note: nearly all actives have a fitted effect of over 50% in size
* marks the source's active call; other numbers are inactive results; [ ] = remark or other dose. Only some compounds are listed: those with a hit (about 0.64% of all), similar ones and a draw of the others. Unless noted, calls come from the whole dose curve; as a rule, active = well fitted curve in the direction sought with a large enough effect; inconclusive = small, poorly fitted or top-dose-only effect, or another doubt; inactive = no such curve, though single readings can be large; an effect the other way counts as inactive or inconclusive. Unless noted, % is set by controls: 0 for no effect and ±100 for the full control effect; potency is the fitted concentration of half-maximal effect.

`O=C(O)c1ccc(NS(=O)(=O)c2ccc3c(c2)C2C=CCC2C(c2ccccc2F)N3)cc1` (centres undefined) gave RECQ1 inh-1 inconclusive, TRb-SRC2 inh 9%, BLM helicase inh 7%, TR SRC2 fluor cs -2% and RECQ1 inh-2 -14%.
Screening CC1=CC(=O)CC(C)(C)C1 returned TRb-SRC2 inh -2%[201 µM] and TR SRC2 fluor cs -3%[201 µM].
Screening O=C1CN(/N=C\c2ccc([N+](=O)[O-])o2)C(=O)N1 returned RECQ1 inh-1 inactive, TRb-SRC2 inh 0%[53 µM], BLM helicase inh 1%[21.4 µM] and TR SRC2 fluor cs -13%[53 µM].
Screening CCCCn1c(CCC(=O)O)nc2cc(S(=O)(=O)N(CC)CC)ccc21 returned RECQ1 inh-1 -25%, TRb-SRC2 inh 28%, BLM helicase inh -4%, TR SRC2 fluor cs inconclusive, RECQ1 inh conf 89µM* and RECQ1 ADP FP 11%.
COc1ccc(/C=C/C(=O)Nc2ccc3nc4c(c(Nc5ccc(OC)c(OC)c5)c3c2)CCCC4)cc1 was read as TRb-SRC2 inh -5%, BLM helicase inh -10% and TR SRC2 fluor cs -5%.
Screening COC(=O)c1cc2ccsc2n1Cc1nc(-c2ccc(OC)cc2)oc1C returned RECQ1 inh-1 32µM*, TRb-SRC2 inh -12%, BLM helicase inh -4%, TR SRC2 fluor cs 4% and RECQ1 inh-2 -23%.
For N=C1/C(=C\c2ccc(SCc3ccccc3)o2)C(=O)N=C2SC(CC(=O)N3CCOCC3)=NN12 the results were RECQ1 inh-1 inconclusive, TRb-SRC2 inh 20%, BLM helicase inh -23%, TR SRC2 fluor cs -12% and RECQ1 inh-2 -29%.
For O=C(COc1ccc(Cl)cc1Cl)NC(=O)c1ccccc1 the results were BLM helicase inh -1%.
`CNc1ccc(/C=C(\CCC(=O)O)c2nc3ccccc3s2)cc1[N+](=O)[O-]` gave RECQ1 inh-1 35µM*, TRb-SRC2 inh 3%[53 µM], BLM helicase inh -29%, TR SRC2 fluor cs -4%[53 µM] and RECQ1 inh-2 32µM*.
Screening O=C(O)c1cc(-c2ccc(/C=C3/SC(=S)N(Cc4ccccc4)C3=O)o2)ccc1Cl returned RECQ1 inh-1 6.3µM*, TRb-SRC2 inh inconclusive, BLM helicase inh -8%, TR SRC2 fluor cs inconclusive and RECQ1 inh conf inconclusive.
For O=C(N/N=C/c1ccc(OCc2ccccc2)cc1)c1ccncc1 the results were RECQ1 inh-1 inactive, TRb-SRC2 inh -5%, BLM helicase inh -3% and TR SRC2 fluor cs -2%.
`S=c1[nH]nc(-c2cc(-c3ccco3)[nH]n2)n1-c1ccccc1Cl` gave RECQ1 inh-1 7.9µM*, TRb-SRC2 inh 5%, BLM helicase inh 5%, TR SRC2 fluor cs -14%, RECQ1 inh conf 15%[114 µM] and RECQ1 ADP FP inconclusive.
`CCN(c1ccc(OC)cc1)S(=O)(=O)c1ccc2c(c1)CCN2C(=O)CCC(=O)O` gave RECQ1 inh-1 -10%, TRb-SRC2 inh -17%, BLM helicase inh 0%, TR SRC2 fluor cs 0%, RECQ1 inh conf 9% and RECQ1 ADP FP -12%.
For CCOc1cccc(=O)c2c(C)n(C)c(C)c12 the results were RECQ1 inh-1 inconclusive, TRb-SRC2 inh -6%, BLM helicase inh -23%, TR SRC2 fluor cs -7% and RECQ1 inh-2 -3%.
Cc1ccc(S(=O)(=O)Nc2csc(C)c2C(=O)O)cc1 was read as RECQ1 inh-1 inconclusive, TRb-SRC2 inh 2%, BLM helicase inh -2%, TR SRC2 fluor cs 0% and RECQ1 inh-2 inconclusive.
`CCCCCCCC(=O)OC` gave TRb-SRC2 inh 6%[201 µM] and TR SRC2 fluor cs -3%[201 µM].
Screening COc1ccc(CNCc2c(C(=O)O)c(C)n(Cc3ccc(Cl)cc3)c2C)c(OC)c1 returned TRb-SRC2 inh -1%, BLM helicase inh 0% and TR SRC2 fluor cs 1%.
CC(=O)Oc1ccc2c(=O)c(Oc3ccccc3)coc2c1OC(C)=O was read as RECQ1 inh-1 3.5µM*, TRb-SRC2 inh -3%, BLM helicase inh -9%, TR SRC2 fluor cs -8% and RECQ1 inh-2 25µM*.
For CCOc1ccc(/C=C/C(=O)c2cc(Br)ccc(=O)c2O)cc1 the results were RECQ1 inh-1 22µM*, TRb-SRC2 inh -4%, BLM helicase inh -17%, TR SRC2 fluor cs -12% and RECQ1 inh-2 inconclusive.
Screening CC1=NN(c2ccc(C)cc2)C(=O)/C1=C/c1ccc(-c2cc([N+](=O)[O-])ccc2O)o1 returned BLM helicase inh -21%.
For O=S(=O)(c1ccc(-c2nnc(SCc3nnc(-c4ccccc4)o3)o2)cc1)N1CCCC1 the results were RECQ1 inh-1 9%, TRb-SRC2 inh -15%, BLM helicase inh -1%, TR SRC2 fluor cs -1%, RECQ1 inh conf 8% and RECQ1 ADP FP 6%.
COc1cc2ccccc2cc1C(=O)NC(=S)Nc1cccc(C(=O)O)c1 was read as RECQ1 inh-1 inconclusive, TRb-SRC2 inh -4%, BLM helicase inh inconclusive, TR SRC2 fluor cs 0% and RECQ1 inh-2 25µM*.
Screening CC(=O)Oc1ccc(N2C(=O)C3C(C2=O)C(C(=O)c2ccc(Cl)cc2)N2CCCC32)cc1 (centres undefined) returned RECQ1 inh-1 -4%, TRb-SRC2 inh -4%, BLM helicase inh 1% and TR SRC2 fluor cs 0%.
Screening O=C(Nc1nc2ccc(F)cc2s1)C1CCN(S(=O)(=O)c2cc([N+](=O)[O-])ccc2Cl)CC1 returned RECQ1 inh-1 -20%, TRb-SRC2 inh 2%, BLM helicase inh -13% and TR SRC2 fluor cs -11%.
`N#C/C=C(/N)c1ccc(Br)cc1` gave RECQ1 inh-1 inconclusive, TRb-SRC2 inh 5%, BLM helicase inh -2%, TR SRC2 fluor cs 1% and RECQ1 inh-2 7%.
CCOC(=O)[C@H](C)Oc1ccc(Oc2nc3ccc(Cl)cc3o2)cc1 was read as TRb-SRC2 inh 5%[201 µM] and TR SRC2 fluor cs -1%[201 µM].

Assay outcomes: PubChem, National Center for Advancing Translational Sciences (NCATS)
